Measured values taken from PubChem BioAssay AID1460 (National Center for Advancing Translational Sciences (NCATS), 2008).
About 5,800 (2.1%) of roughly 270,000 compounds were called active. Another 16% or so got no clear call; they are omitted. The call rests on the fitted dose curve; in most records, active means well fitted inhibition curve with a large enough effect; inconclusive means small, poorly fitted or top-dose-only effect; inactive means flat fitted curve, though single readings scatter. The list comes from a sample in which actives are over-represented; it also holds similar structures and randomly drawn compounds. Some compounds were tested as several samples or in several runs, with calls that do not always agree.

target: Microtubule-associated protein tau (Homo sapiens) (UniProt P10636); assay: qHTS for Inhibitors of Tau Fibril Formation, Thioflavin T Binding; details: recombinant tau K18 P301L, heparin-induced fibrillization, ThT fluorescence; series mostly up to 57.4 µM; activity, negative = inhibition: at the top concentration; further: nearly all actives have a fitted effect of over 55% in size
Outline: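 Fibril formation assay: tau K18 P301L at 15 uM with trace Alexa 594 label, heparin inducer 20 uM, pH 7 sodium acetate buffer, 37 C for 6 hr; endpoint ThT signal.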
On the % scale 0 is the no-effect control and ±100 the full control effect; potency means the concentration at half of the fitted maximal effect.

Microtubule-associated protein tau (Homo sapiens), sequence (P10636 561-689 P618L limits assumed): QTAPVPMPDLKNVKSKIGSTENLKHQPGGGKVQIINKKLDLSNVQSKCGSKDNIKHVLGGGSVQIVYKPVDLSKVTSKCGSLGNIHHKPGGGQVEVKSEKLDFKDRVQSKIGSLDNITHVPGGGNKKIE

Potency, active:
O=c1c(O)c(Br)ccc2c(Br)c(O)c(O)c(O)c12 3.55 µM
Nc1ccc(Nc2ccccc2)cc1 15.8 µM
O=C(Nc1nc(-c2ccncc2)cs1)C1COc2ccccc2O1 (configuration not stated) 28.2 µM
CC1CN(C(=O)N2CCC(C(=O)NCc3ccco3)CC2)c2cc(Cl)ccc2O1 (configuration not stated) 31.6 µM
CCOc1ccc(/C(O)=C2\C(=O)C(=O)N(c3ccc(OC)cc3)C2c2ccccc2[N+](=O)[O-])cc1 (configuration not stated) 5.01 µM
Cc1cccc(N=C2NN=C(c3c[nH]c4ccccc34)CS2)c1 2.82 µM
CCOC(=O)C1=C(c2ccc(OC)cc2)C(=O)c2ccccc2C1=O 14.1 µM
CCOc1ccc(NCCC(=O)c2ccc3c(c2)OCO3)cc1 15.8 µM
Oc1ccc(N=Cc2sc3ccccc3c2Cl)cc1 7.08 µM
Oc1c(Cl)cc(Cl)c(Cl)c1Cc1c(O)c(Cl)cc(Cl)c1Cl 20 µM
O=C1/C(=C/c2ccc3c(c2)OCO3)CCC/C1=C\c1ccc2c(c1)OCO2 3.98 µM
COc1ccc2nc(Nc3nc4cc5c(cc4s3)OCCO5)sc2c1 3.55 µM
Cc1coc2c(O)cc3c(c12)OC1(N2CCCCC2)C(=O)NCCCC31 (configuration not stated) 15.8 µM
COc1ccc(/C=C2/SC(=O)N(CCCCCC(=O)Nc3ccccc3C(=O)O)C2=S)cc1 11.2 µM
CCN1CCN(c2cc(C)c3cc(NC(=O)c4cc(Cl)ccc4OC)ccc3n2)CC1 14.1 µM
CCOC(=O)CC1C(=O)NCCN1c1nc2c(C)cccn2c(=O)c1/C=C1\SC(=S)N(C(C)CC)C1=O (configuration not stated) 7.94 µM
CCOC(=O)/C(=N\Nc1ccccc1[N+](=O)[O-])c1csc(Nc2ccccc2)n1 5.01 µM
COC(=O)CCCC1=CC2=CC(=O)C(C)(OC(=O)c3cccs3)C(=O)C2=CN1c1cccc(C#N)c1 (configuration not stated) 31.6 µM
COc1c(O)ccc2c1CN1CCc3cc4c(cc3C1C2)OCO4 (configuration not stated) 22.4 µM
O=[N+]([O-])c1c(NCCO)cc(Sc2nc3ccccc3s2)c2nonc12 12.6 µM
Cc1[nH][nH]c(=O)c1C(c1ccc(-c2ccc(Cl)cc2)o1)c1c(C)[nH][nH]c1=O 7.08 µM
O=C(N/N=C/c1ccc(Cl)cc1)c1nc2ccc([N+](=O)[O-])cc2c(=O)[nH]1 15.8 µM

activity, negative = inhibition, inactive:
Cc1ccccc1-n1c(C)cc(/C=C2\NC(=O)NC2=O)c1C -0.6%
O=C(Nc1ccc(S(=O)(=O)N2CCC(c3nc4ccccc4s3)CC2)cc1)c1ccccc1F 2.61%
Cc1cc(-c2ccc(/C=N/n3cnnc3)o2)c([N+](=O)[O-])cc1C 5.29%
CN(C(=O)CSc1nnc(NC(=O)Nc2ccccc2)s1)c1ccccc1 2.89%
COc1ccc(CNC(=O)COCc2cc(-c3cccs3)on2)cc1OC 3.85%
CNc1ccc(-c2nc(-c3ccccc3C)no2)cc1[N+](=O)[O-] 1.98%
CC(CCO)Nc1nc2c([nH]1)c(=O)n(C)c(=O)n2C (configuration not stated) -1.07%
Cc1ccc(Nc2c(-c3ccc(C)s3)nc3ccccn23)cc1 -17.4%
CC(CNC(=O)c1nnc(Cc2cccc(F)c2)o1)c1ccccc1 (configuration not stated) 6.43%
COc1cccc(-n2c(=O)c3c(C)c(C(=O)N(C)C)sc3n(Cc3cccc(C)c3)c2=O)c1 -11%
CC(C)CNc1ncnc2c1nnn2C -0.799%
Cc1cc(/C=N/NC(=O)c2cccnc2)c(C)n1CC(C)C -11.4%
Cc1c(Cl)cccc1NC(=O)C(=O)NCCc1csc2nc(-c3ccccc3F)nn12 1.36%
Brc1ccc(CSc2ccc(-c3ccco3)nn2)cc1 -16.9%
CCN(CC)c1ccc(/C=N/Nc2nc(C)cc(C)n2)c(O)c1 4.14%
COc1ccc(N2C(=O)CS(=O)(=O)C23C(=O)N(Cc2ccc(C)cc2)c2ccccc23)cc1Cl (configuration not stated) -11.1%
CCCS(=O)(=O)N1CCCC(C(=O)NCc2ccco2)C1 (configuration not stated) -1.85%
Cc1c(-c2nsc(NC(=O)c3cccc(Cl)c3)n2)nnn1-c1ccccc1C(F)(F)F 10.2%
CCOC(=O)c1ccc(NC(=O)Cn2cc(S(=O)(=O)Cc3ccccc3F)c3ccccc32)cc1 1.94%
CCc1ccc(NC(=O)C2CCCN2S(=O)(=O)c2ccc3nc(-c4ccccc4)[nH]c3c2)cc1 (configuration not stated) -0.653%
CC(=O)N1c2ccccc2CC1C(=O)N1CCN(c2ccc(F)cc2)CC1 (configuration not stated) -7.29%
Cc1cc(C)cc(-n2c(SCC(=O)NCC3CCCO3)nc3c([nH]c4ccccc43)c2=O)c1 (configuration not stated) -15.4%
COC(=O)CC1Oc2ccccc2-n2cc(-c3ccccc3)nc21 (configuration not stated) -13.4%
Cc1c2cnn(-c3ccccc3)c(=O)c2c(C)n1C(C)C(=O)Nc1ccc(Br)cc1F (configuration not stated) -2.01%
COc1ccc(OC)c(-c2nc(C(N)=O)c3c(n2)n(-c2ccc4c(c2)OCO4)c(=O)n3C)c1 -10.3%
Clc1ccc(CN2CCN(/N=C/c3cccnc3)CC2)cc1 -5.56%
CCC(=O)Nc1ccc(C)cc1-c1nc2ccccc2n(Cc2ccccc2)c1=O 4.56%
CC(=O)Oc1cccc(N2C(=O)C3CC=C(Cl)CC3C2=O)c1 (configuration not stated) 4.98%
O=C(c1cccc(Br)c1)N1CCN(Cc2cc(=O)n3nc(-c4ccccc4)sc3n2)CC1 -9.34%
CCOc1ccc(-n2nc3ccc(NC(=O)c4ccc(OC)c(Cl)c4)cc3n2)cc1 -17.4%
O=C(COc1ccccc1)OCc1cc(=O)n2nc(-c3cccs3)sc2n1 -16.6%
COc1ccc(-c2nc(Cn3c(=O)cc(C)c4c(C)nn(-c5ccccc5)c43)c(C)o2)c(OC)c1 -0.776%
Cc1ccc(NC(=S)NCCN2CCOCC2)cc1 -4.08%
Cn1c(=O)c2c(n3c4ccccc4nc13)NC(=O)CC2c1cccc(Cl)c1 (configuration not stated) -2.25%
CC(C)C(=O)Nc1nc2c(s1)CC(C(C)(C)C)CC2 (configuration not stated) -5.04%
CC(C)CCNC(=O)CSc1nc2ccccc2nc1Cc1ccc(Cl)cc1 5.97%
c1ccc(-n2nnnc2N2CCOCC2)cc1 4.05%
Cc1nn(-c2ccc(N3CCCCC3)nn2)c(C)c1CCC(=O)NCc1ccccc1F -4.06%
CCOC(=O)c1[nH]c2ccc(OC)cc2c1NC(=O)CCN1CCN(Cc2ccccc2)CC1 -7.67%
CNc1nc(-c2ccccc2OC)nc2ccccc12 -7.91%
Nc1nnnn1CC(=O)N/N=C/c1ccc(-c2cccc(Cl)c2)o1 3.14%
Cc1nc(N2CCOCC2)nc2c1CCCC2 -16.3%
Nc1ncc(S(=O)(=O)Nc2ccc(OC(F)(F)F)cc2)cn1 -1.64%
CCCCN(CC)CCCNC(=O)c1nn(C)c2c1CS(=O)(=O)c1ccccc1-2 2.42%
CCc1ccc(/C=C2\SC(N3CCOCC3)=NC2=O)cc1 -5.76%
CCOC(=O)c1cc(-c2ccccc2)n(-c2cccc(C(=O)Nc3cc(OC)cc(OC)c3)c2)c1C 2.87%
COc1ccc(-c2csc(NC(=O)CCCc3cccs3)n2)cc1 -12.1%
COc1ccccc1NC(=O)C1=C(C)Nc2nc(SCC(=O)c3ccc(C)cc3)nn2C1c1ccccc1C (configuration not stated) 14.7%
CCCCNC(=S)NNC(=O)c1cc(C)on1 -2.68%
CCOC(=O)c1cc(-c2ccc(OC)c(S(=O)(=O)Nc3ccc(OC)cc3OC)c2)on1 -17.3%
Cc1ccc(-n2c(SCC(=O)c3ccccc3)nc3c([nH]c4ccccc43)c2=O)cc1 11%
COc1cc(Cl)c(NC(=O)CC(C)S(=O)(=O)c2cc3c(cc2C)NC(=O)CO3)c(OC)c1 (configuration not stated) 2.57%
CCCOc1ccc(-c2cccc(NS(=O)(=O)c3ccccc3)c2)nn1 -11%
CC(C)(C)OC(=O)N1CCC(c2c(C(=O)N3CCc4ccccc4C3)cnn2-c2ccc(F)cc2)CC1 -16%
CC1CCN(S(=O)(=O)c2ccc3c(c2)N(CC(=O)NCCc2ccccc2)C(=O)CO3)CC1 -3.46%
N#Cc1c2c(c(-c3ccccc3)[nH]c1=O)CCCC2 -3.54%
Cc1cc(/C=N/n2cnnc2)c(C)n1-c1cccc(C(=O)O)c1 6.68%
CCC(C)NC(=O)C1c2ccccc2Oc2ccccc21 (configuration not stated) -1.94%
CCN1/C(=C/c2ccc3ccc(C)cc3[n+]2CC)Sc2ccccc21 -14.4%
CCOc1ccc(CC(=O)NCCc2csc3nc(-c4ccccc4F)nn23)cc1 -7.65%
Cc1[nH][nH]c(=O)c1C(c1ccc2c(c1)OCO2)c1c(C)[nH][nH]c1=O -9.72%
O=C(CSc1ccc([N+](=O)[O-])cn1)Nc1ccc(N2CCOCC2)cc1 7.95%
COc1ccc(/C=C/NC(=O)Cc2ccc(OC)c(OC)c2)cc1 -4.15% [at 11.5 µM]
COC(=O)CCCC1=CC2=CC(=O)C(C)(OC(=O)c3cccs3)C(=O)C2=CN1CC(C)C (configuration not stated) -12.7% [at 11.5 µM]
COC(=O)CCCC1=CC2=CC(=O)C(C)(OC(=O)c3cccs3)C(=O)C2=CN1c1cccc(C#N)c1 (configuration not stated) -5.58% [at 11.5 µM]
Cc1ccc(NC(=O)Cn2nnc3sc4c(c3c2=O)CCC(C)C4)cc1 (configuration not stated) -3.78%
CCn1c2c(c(=O)n3ncc(C(=O)N4CCN(c5ccccc5)CC4)c13)CN(Cc1ccc(OC)cc1)CC2 -8.87%
COC(=O)c1cc2occc2n1Cc1nc(-c2ccc(C)cc2)oc1C 7.52%
COc1ccccc1CNS(=O)(=O)c1cc(Br)cc2c1N(C(C)=O)C(C)C2 (configuration not stated) -3.82%
CCOc1ccc(CNC(=O)c2cc(-c3ccc(Cl)s3)nc3ccccc23)cc1 4.88%
COc1cccc(NC(=O)c2ccc3c(SCC(=O)O)c4c(nc3c2)CCCC4)c1 0.652%
O=C(Nc1cccc2ncccc12)c1ccc(-c2ccc(Cl)cc2Cl)o1 -12.8%
O=C(NCc1ccc(Cl)cc1)c1ccc2c(c1)nnn2C1CCCC1 1.79%
COc1ccc(NC(=O)CCCN2C(=O)CCn3nc(-c4cn(C)c5ccccc45)cc32)cc1OC -16.8%
CCOC(=O)c1c(-c2cccc(C)c2)csc1NC(=O)c1c(-c2ccccc2)noc1C 4.1%
COc1cccc(CNC(=O)C(=O)NCC(c2cccs2)S(=O)(=O)c2ccccc2)c1 (configuration not stated) 0.11%
O=C(CSc1oc(-c2ccco2)nc1S(=O)(=O)c1ccccc1)c1ccc(Cl)cc1 -4.09%
COc1ccccc1N1CCN(C2C(=O)c3ccccc3N2C(C)=O)CC1 (configuration not stated) -2.56%
Cc1ccc(CNS(=O)(=O)c2ccc(-c3cc(C(F)(F)F)on3)s2)cc1 13.6%
Cc1ccc(NC(=O)c2ccc(CN3CC(=O)N4CCCCC4C3=O)cc2)c(Cl)c1 (configuration not stated) -11.5%
